Experiment [1] concerns the target ATP-dependent translocase ABCB1 (Homo sapiens) (UniProt P08183). Briefly: P-glycoprotein substrate transport blockade – cell-based (AID 377; in the data active = fluorescence slope change above about 50%). The conditions noted are these: MDR1-expressing cells, fluorescent substrate accumulation slope; stronger effect = higher value; concentration not given here.
Experiment [2] can be described thus: blockers of polyQ-driven CASP3 activation – cell-based (AID 1583). The conditions noted are these: polyglutamine-induced caspase-3 activation, cell assay; stronger effect = higher value;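 tested at 10 µM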.
Experiment [3] can be described thus: glutamate transport activators, MN-1 cells, MN-1 cell line (AID 1612).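 Note: tested at 1 µM final; 0% = mean of DMSO vehicle wells on each plate; positive means more glutamate uptake than control and negative means less.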 The settings on record: MN-1 motor neuron cells, stronger effect = higher value.
A short description of experiment [4]: 75Q-TubH aggregate inhibition, S. cerevisiae, yeast (AID 1616). The settings on record: S. cerevisiae 75Q-TubH polyglutamine aggregation suppression; stronger effect = higher value.
Experiment [5] is described as follows: compounds altering viability of human ES cells (AID 493140; call rule not given here;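 note: cells exposed to compounds for four days before counting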). The conditions noted are these: human embryonic stem cell survival screen; stronger effect = higher value.
Experiment [6] in a line: restoration of touch response, mutant HTT neurons – whole organism, C. elegans mechanosensory neurons, N-terminal huntingtin (AID 1599). The settings on record: C. elegans polyQ-huntingtin mechanosensory neurons, stronger effect = higher value.
Another experiment has as its system F380Y. Nature of the experiment: BK channel mutant inhibitors and activators – cell-based, U2OS BacMam, thallium flux, beta subunits, selectivity assay, profiling panel (AID 1259406).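 Note: initial slope of Thallos dye fluorescence rise after thallium is added; log ratio against the mean of 0.3% DMSO vehicle wells on the same plate.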 The conditions noted are these: U2OS BacMam BK variants, at 30 µM.
For a further experiment, the system named is F380Y/beta2Delta. The experiment is described as above. The conditions noted are these: U2OS BacMam BK variants, at 30 µM.
In experiment [7] the target is Calcium-activated potassium channel subunit alpha-1 (Homo sapiens) + Leucine-rich repeat-containing protein 26 (Homo sapiens) (UniProt Q12791+Q2I0M4). The experiment is described as above. The conditions noted are these: U2OS BacMam BK variants, F380Y/Slo1WT/gamma1, at 30 µM.
In another experiment the test system is R275C. The description is as above. The settings on record: U2OS BacMam BK variants, at 30 µM.
A further experiment relates to R275C/beta1. The description is as above. The settings on record: U2OS BacMam BK variants, at 30 µM.
The subject of another experiment is R275C/beta2Delta. The description is as above. The conditions noted are these: U2OS BacMam BK variants, at 30 µM.
For the next experiment, the system named is R275C/Slo1WT/beta2. Described as above. The settings on record: U2OS BacMam BK variants, at 30 µM.
The nature of experiment [8]: modulation of C. elegans fzo-1 (AID 1259413; call rule not given here;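 note: fzo-1 mutant C. elegans worms in liquid wells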). The conditions noted are these: C. elegans fzo-1 modulator screen, mean read-out; stronger effect = higher value.
Experiment [9] in a line: compounds altering circadian rhythm period length – cell-based, LOPAC library, luminescence reporter (AID 2774; call rule not given here;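 note: values are relative to mean of DMSO wells on each plate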). The settings on record: circadian reporter cells, at 7 µM, actives lie on both sides.
Experiment [10] has as its system Hepatitis C virus NS3 helicase. Nature of the experiment: blockers of NS3h binding to ssDNA – biochemical, fluorescence polarization, LOPAC1280 library, primary screen (AID 687035; in the data active = inhibition above about 37%). The settings on record: Purified HCV NS3 helicase, Cy5-dT15 ssDNA binding fluorescence polarization; stronger effect = higher value; concentration not given here.
The nature of experiment [11]: compounds altering Cy5-DNA-NS3h complex signal – biochemical, LOPAC1280, artefact control for HCV NS3 helicase inhibitor project (AID 687037; call rule not given here). The conditions noted are these: Cy5-DNA-NS3h complex fluorescence interference counterscreen.
In experiment [12] the test system is Aerobactin synthetase IucA (Klebsiella pneumoniae, hypervirulent). Briefly: biochemical IucA inhibition screen of LOPAC library by absorbance (AID 1346212; call rule not given here;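 note: 100% = no compound wells and 0% = no enzyme wells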). The settings on record: IucA enzyme assay, absorbance (OD) readout; stronger effect = lower value;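 tested at 8 µM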.
Experiment [13] in a line: blockers of cellular phospholipid synthesis – cell-based, LOPAC library, screen 4, primary screen (AID 1347384; call rule not given here). The settings on record: animal cells, phospholipid biosynthesis inhibition screen; at 10 µM.

Data on 11 compounds can be found in PubChem BioAssay.

Each structure is given as a SMILES string. Inconclusive results are not listed. For some of these results: Potency and affinity values are given separately. The source made the active and inactive calls.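 Rule for the calls, unless noted: active = thallium flux through the channel raised or lowered by more than 3 SD from vehicle-only wells, actives on both sides; inactive = the rest.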

Sequence of Calcium-activated potassium channel subunit alpha-1 (Homo sapiens) + Leucine-rich repeat-containing protein 26 (Homo sapiens) (Q2I0M4 whole entry, looked up, one chain of several): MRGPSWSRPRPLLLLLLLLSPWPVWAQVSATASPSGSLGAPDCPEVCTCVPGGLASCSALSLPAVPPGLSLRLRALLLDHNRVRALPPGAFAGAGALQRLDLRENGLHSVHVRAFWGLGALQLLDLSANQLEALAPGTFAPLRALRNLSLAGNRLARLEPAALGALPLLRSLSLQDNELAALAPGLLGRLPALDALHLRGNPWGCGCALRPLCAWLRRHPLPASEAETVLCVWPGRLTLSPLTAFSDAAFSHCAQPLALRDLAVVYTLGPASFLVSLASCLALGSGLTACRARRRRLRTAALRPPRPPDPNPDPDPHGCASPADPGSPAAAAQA
Sequence of ATP-dependent translocase ABCB1 (Homo sapiens) (P08183 whole entry, looked up): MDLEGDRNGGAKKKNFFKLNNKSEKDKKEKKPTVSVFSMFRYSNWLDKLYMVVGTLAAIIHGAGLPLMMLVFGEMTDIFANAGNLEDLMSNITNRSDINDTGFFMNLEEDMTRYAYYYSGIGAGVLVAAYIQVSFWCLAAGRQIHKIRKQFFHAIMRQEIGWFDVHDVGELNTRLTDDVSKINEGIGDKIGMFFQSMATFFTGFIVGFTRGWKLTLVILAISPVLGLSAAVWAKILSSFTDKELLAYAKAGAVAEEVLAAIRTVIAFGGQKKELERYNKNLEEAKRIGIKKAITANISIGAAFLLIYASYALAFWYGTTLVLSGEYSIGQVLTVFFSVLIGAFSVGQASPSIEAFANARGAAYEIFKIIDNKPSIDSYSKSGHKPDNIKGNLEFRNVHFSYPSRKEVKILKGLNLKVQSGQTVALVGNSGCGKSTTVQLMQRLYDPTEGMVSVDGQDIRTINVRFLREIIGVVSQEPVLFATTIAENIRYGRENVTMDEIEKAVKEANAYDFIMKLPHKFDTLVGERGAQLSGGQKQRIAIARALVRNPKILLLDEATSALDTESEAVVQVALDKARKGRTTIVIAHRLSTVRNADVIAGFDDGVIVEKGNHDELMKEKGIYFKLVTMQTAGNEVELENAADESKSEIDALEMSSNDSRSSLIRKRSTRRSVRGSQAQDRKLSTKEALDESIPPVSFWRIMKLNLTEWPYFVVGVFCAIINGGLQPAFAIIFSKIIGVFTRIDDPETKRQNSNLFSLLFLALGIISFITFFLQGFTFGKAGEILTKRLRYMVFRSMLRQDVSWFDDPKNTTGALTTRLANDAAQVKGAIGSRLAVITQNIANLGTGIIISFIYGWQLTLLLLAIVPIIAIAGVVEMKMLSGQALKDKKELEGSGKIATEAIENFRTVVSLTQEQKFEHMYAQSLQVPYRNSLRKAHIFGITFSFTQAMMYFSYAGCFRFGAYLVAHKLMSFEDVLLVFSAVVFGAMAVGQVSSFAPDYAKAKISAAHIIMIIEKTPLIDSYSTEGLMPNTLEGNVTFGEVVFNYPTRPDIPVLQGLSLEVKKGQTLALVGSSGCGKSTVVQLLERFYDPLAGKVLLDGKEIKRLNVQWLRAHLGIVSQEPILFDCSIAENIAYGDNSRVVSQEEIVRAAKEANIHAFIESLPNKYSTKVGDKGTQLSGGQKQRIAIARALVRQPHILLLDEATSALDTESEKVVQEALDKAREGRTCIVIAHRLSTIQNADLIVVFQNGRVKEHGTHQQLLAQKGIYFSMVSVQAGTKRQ

With `Clc1ccc(C(OCCN2CCCCC2)c2ccccc2)cc1` (stereo not drawn), the fluorescence slope change in experiment [1] is 54.5% (active). The inhibition in experiment [2] worked out at 4.2%. Also, the glutamate uptake change in experiment [3] worked out at 29.4%. The aggregation suppression score in [4] came to 1.4. The survival in experiment [5] was 3.58 (inactive).
For `CCCCCCCCCCCCCCCC[N+](C)(C)C`, the inhibition in experiment [2] came to 66.5%. This compound had a rescue above control in experiment [6] of 0. Also, in [3], the glutamate uptake change was -41.1%. The compound further displayed an aggregation suppression score in experiment [4] of -0.0208.
Regarding `C=C1C[C@@H]2[C@H](CC[C@]3(C)C(=O)CC[C@@H]23)[C@@]2(C)C=CC(=O)C=C12`, the log fold change Tl+ flux in the experiment with F380Y is -0.00852 (inactive); with F380Y/beta2Delta, 0.0277 (inactive); in experiment [7], 0.0186 (inactive); with R275C, -0.00349 (inactive); in the experiment on R275C/beta1 it was 0.0308 (inactive); with R275C/beta2Delta it was 0.00258 (inactive). In the experiment on R275C/Slo1WT/beta2, the log fold change Tl+ flux is 0.0155 (inactive).
Take `CN1CCN(C(=O)O[C@H]2c3nccnc3C(=O)N2c2ccc(Cl)cn2)CC1`: the mean signal in experiment [8] is 290 (active). In addition, the log fold change Tl+ flux was -0.0134 (inactive) in the experiment with F380Y; 0.0361 (inactive) in the experiment on F380Y/beta2Delta; -0.0271 (inactive) in experiment [7]; 0.0376 (inactive) in the experiment with R275C; 0.0325 (inactive) in the experiment with R275C/beta1; 0.0513 (inactive) with R275C/beta2Delta. The log fold change Tl+ flux in the experiment on R275C/Slo1WT/beta2 was -0.0138 (inactive).
Turning to `CC(C)c1cccc(C(C)C)c1O`, in [9], the period change was 0.005 h (inactive). Besides, in experiment [5], the survival was 5.17 (inactive). The inhibition in [10] is -1% (inactive). In experiment [11], the fluorescence ratio (interference) was 1 (inactive). The mean signal in experiment [8] was 226 (inactive). In addition, the remaining activity in experiment [12] is 108% (inactive). Also, the outcome in [13] was inactive. In addition, the log fold change Tl+ flux in the experiment with F380Y was -0.0182 (inactive); in the experiment with F380Y/beta2Delta, -0.0275 (inactive); in [7] it was -0.0487 (inactive); in the experiment with R275C it was -0.0316 (inactive); in the experiment on R275C/beta1, -0.0537 (inactive); in the experiment with R275C/beta2Delta it was -0.0157 (inactive). In addition, in the experiment with R275C/Slo1WT/beta2, the log fold change Tl+ flux was -0.0465 (inactive).
Consider `O=C(O)C(Cl)Cl`, for which, in experiment [8], the mean signal was 259 (inactive). Further, the log fold change Tl+ flux in the experiment on F380Y is -0.0365 (inactive); in the experiment on F380Y/beta2Delta, -0.00825 (inactive); in [7], -0.0139 (inactive); in the experiment with R275C it was -0.098 (inactive); in the experiment on R275C/beta1, 0.0188 (inactive); in the experiment with R275C/beta2Delta, -0.00393 (inactive). Further, the log fold change Tl+ flux with R275C/Slo1WT/beta2 is -0.0385 (inactive).
As for `O=P1(NCCCl)OCCCN1CCCl` (stereo not drawn), in [5], the survival was 3.83 (inactive).
Turning to `c1ccc2c(c1)OCC(C1=NCCN1)O2` (stereo not drawn), the period change in experiment [9] is 0.1 h (inactive). Moreover, in experiment [5], the survival is 1.58 (inactive). The inhibition in experiment [10] was -7% (inactive). Also, the fluorescence ratio (interference) in experiment [11] is 0.9 (inactive). In addition, in experiment [12], the remaining activity was 109% (inactive). For the same compound, the outcome in experiment [13] was inactive.
Regarding `COc1cccc([C@@]2(O)CCCC[C@@H]2CN(C)C)c1`, the mean signal in [8] is 274 (inactive). Further, the log fold change Tl+ flux in the experiment on F380Y was -0.0178 (inactive); in the experiment on F380Y/beta2Delta, -0.0331 (inactive); in [7] it was -0.0312 (inactive); in the experiment on R275C it was -0.0685 (inactive); in the experiment on R275C/beta1, -0.0302 (inactive); in the experiment with R275C/beta2Delta, 0.00141 (inactive). For the same compound, the log fold change Tl+ flux in the experiment on R275C/Slo1WT/beta2 is 0.0567 (inactive).
Take `C[N+]1(CCC(C(N)=O)(c2ccccc2)c2ccccc2)CCCCC1`: in experiment [8], the mean signal is 231 (inactive). The log fold change Tl+ flux with F380Y was 0.00354 (inactive); in the experiment on F380Y/beta2Delta, 0.00809 (inactive); in experiment [7], 0.0152 (inactive); in the experiment on R275C it was -0.0159 (inactive); in the experiment on R275C/beta1, -0.0271 (inactive); with R275C/beta2Delta it was -0.0181 (inactive). Moreover, in the experiment on R275C/Slo1WT/beta2, the log fold change Tl+ flux is 0.0123 (inactive).
For the compound `Oc1cccc2cccnc12`, the inhibition in experiment [2] was -67%. This compound also displayed a rescue above control in [6] of 8.29. Besides, in experiment [3], the glutamate uptake change was 53.7%. The aggregation suppression score in [4] was 0.00802.
